NadD block = inhibitors of S. aureus NadD, primary screen, biochemical, colorimetric, uHTS | Nicotinate-nucleotide adenylyltransferase NadD (Staphylococcus aureus N315) | purified NadD enzyme, colorimetric absorbance read-out | inhibition, % at 20 µM | hit rate 0.78% among 360,000 | AID 602399, 2012; in the data active = inhibition above about 26%
rCAG RNA binder = binders of r(CAG) RNA repeats, primary screen, biochemical, fluorescence | r(CAG) RNA repeat, TO-PRO-1 dye displacement fluorescence | inhibition, % at 3 µM | hit rate 1.3% among 370,000;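 active = inhibition above the plate cutoff, the mean of all test compounds on that plate plus 3 SD, cut at about 35% in these data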;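 also: 0% = DMSO alone and 100% = 100 µM mitoxantrone as full dye displacement; higher means more dye released from RNA so lower well fluorescence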
NR3A LBD binder = binders of NR3A ligand-binding domain, primary screen, biophysical, differential scanning fluorimetry, uHTS; Glutamate receptor ionotropic, NMDA 3A (GRIN3A) ligand-binding domain; NR3A LBD differential scanning fluorimetry, Tm shift; 0% = protein alone, 100% = glycine-bound protein; Tm shift relative to glycine control, % at 25 µM; hit rate 2.5% among 340,000; AID 1259313, 2017;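 active = melting temperature shift of at least 10% of the positive control shift, at one fixed dose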
FAS-TE inh = FAS thioesterase domain inhibitors, primary screen, biochemical, fluorescence intensity, uHTS | Fatty acid synthase (Homo sapiens), P49327 | recombinant FAS-TE, OMFH fluorogenic substrate, fluorescence endpoint | inhibition, % at 15 µM | hit rate 0.67% among 360,000 | AID 602261, 2012;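 active = compounds whose normalised, plate-corrected inhibition of enzyme fluorescence in the single-dose primary screen is 50% or more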;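 also: 0% = DMSO with enzyme and 100% = substrate without enzyme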
* hit, by the source's call; nt = no result given. Compounds with a hit are over-represented: about 4.3% of the library has one in this group of screens.

SMILES	NadD block	rCAG RNA binder	NR3A LBD binder	FAS-TE inh
O=C(O)c1ccc(NC(=S)NC(=O)c2ccc3ccccc3c2)cc1	-5.8	3.2	17.4*	-1.7
COc1ccc(NS(=O)(=O)c2cccs2)c(OC)c1	-4.0	-0.8	15.5*	3.9
CSc1ccc(Cl)c(C(=O)OCC(=O)NC2CC2)c1	-7.9	-1.1	11.7*	-6.3
Nc1ccccc1C(=O)NCc1ccc(Cl)cc1	0.0	-1.4	12.0*	-8.8
COc1ccc(CN2CCC(n3nccc3NC(=O)C3CC3)CC2)cc1O	-8.4	-4.2	14.1*	-9.1
Oc1ccc(/C=N/NC(=S)Nc2cccnc2)c(O)c1	-1.0	2.5	11.8*	-3.3
Cc1cccc(NC(=S)NCCc2c[nH]c3ccccc23)c1	-7.8	3.9	28.4*	1.6
COc1ccc(C(=O)C2(C(=O)Nc3cc(C)cc(C)c3)CC(c3ccccn3)=NO2)cc1 (centres undefined)	nt	8.6	nt	nt
CC(=O)N1CCN(C(=O)CSc2nc3cccnc3n2C)CC1	nt	2.3	nt	nt
COC(=O)[C@]12C[C@H](CC(=O)N3CCOCC3)C(=O)N(Cc3cccc4ccccc34)C1=C[C@H](C(C)(C)C)O[C@@H]2C	nt	2.9	nt	nt
Cc1ccc(CN2CCCCC(NC(=O)Nc3ccccc3-c3ccccc3)C2=O)cc1 (centres undefined)	nt	2.3	nt	nt
CCCOC(=O)c1c(-c2ccccc2)nc(CC)c(C(=O)SCC)c1CCC	22.6	0.8	10.1*	19.6
FC(F)(F)c1cccc(NC(=S)NCC2COc3ccccc3O2)c1 (centres undefined)	-7.0	5.8	22.9*	34.2
CCN(Cc1cn(Cc2ccccc2)nn1)S(=O)(=O)c1ccccc1Br	nt	-0.8	nt	nt
CCc1cc(C(=O)Nc2cc(Cl)ccc2N2CCN(C)CC2)sc1C	-7.7	-1.6	11.2*	4.2
C=CCN1C[C@@H](COCc2ccccc2)Oc2cccc(F)c2S1(=O)=O	nt	-0.6	nt	nt
N#C/C(=C/c1ccc(N2CCCCC2)o1)C(=O)Nc1ccc(Cl)cc1	-3.4	-19.0	11.5*	-88.6
Cc1cc(C)cc(C(=O)Nc2ccc(NC(=O)c3cccs3)cc2)c1	-1.4	6.9	26.9*	11.3
CCc1cccc2c(C(=O)COC(=O)c3ccccc3)c[nH]c12	-11.8	6.3	-8.4	11.2
O=C(CSc1nc2ccccc2nc1N1CCOCC1)N1CCN(S(=O)(=O)c2cccc([N+](=O)[O-])c2)CC1	nt	7.7	nt	nt
Cc1cc2c(c(=O)o1)[C@@]1(C(=O)N(C)c3ccccc31)C1=C(CC3(CCCCC3)OC1=O)O2	nt	-1.8	nt	nt
Cc1ccc(/C=C2\SC(=S)N(CCCC(=O)Nc3ccccc3C(=O)O)C2=O)cc1	6.1	9.3	-3.4	17.3
CSc1cccc(NC(=S)Nc2ccc(F)cc2)c1	1.1	0.6	13.9*	3.5
CCOc1ccccc1N1CCN(C(=O)c2ccc3c(c2)OCO3)CC1	-8.8	-5.4	10.2*	-2.6
COc1cc(/C=N/NC(=O)c2cccc(C)c2)ccc1OCC(=O)Nc1ccccc1	2.8	-0.8	18.9*	10.7
SMILES	NadD block	rCAG RNA binder	NR3A LBD binder	FAS-TE inh
COc1ccc(CNC(=O)[C@@H](Cc2ccccc2)NC(=O)[C@H]2O[C@@H](n3ccc(=O)[nH]c3=O)[C@H](O)[C@@H]2O)cc1	nt	2.0	nt	nt
COc1ccccc1NS(=O)(=O)c1cccc(NC(=O)Nc2ccc(Cl)cc2)c1	-5.8	30.9	17.8*	33.4
COc1ccc(OC)c(NC(=O)c2cc(-c3c(C)cc(C)cc3O)n[nH]2)c1	-0.5	7.1	6.6	0.5
C[C@H](CO)N1C[C@H](C)[C@@H](CN(C)C(=O)Nc2ccc(C(F)(F)F)cc2)Oc2ccc(NC(=O)Nc3ccc(C(F)(F)F)cc3)cc2C1=O	9.9	7.9	10.1*	21.3
COc1ccc(C2CC(c3ccc(Cl)cc3)=NN2c2ccc(S(N)(=O)=O)cc2)cc1 (centres undefined)	23.3	11.3	36.8*	23.3
C[C@H]1CN([C@@H](C)CO)C(=O)c2c(c3ccccc3n2C)-c2ccccc2CO[C@H]1CN(C)C(=O)Nc1cccc(F)c1	nt	9.3	nt	nt
CCOC(=O)[C@H]1[C@H]2COc3cc(OC)ccc3[C@@H]2N2C(=O)c3cc(F)ccc3NC(=O)[C@@]12C	-2.9	-1.0	-0.6	0.9
Cc1[nH]n(-c2ccccc2)c(=O)c1/C=N/c1nn[nH]n1	0.8	3.2	1.0	-3.5
O=C(Nc1ccccc1N1CCOCC1)c1cccc(S(=O)(=O)Nc2ccccc2F)c1	1.2	36.6*	-4.5	0.5
N#C/C(=N/Nc1ccc(OC(F)(F)F)cc1)C(N)=S	0.3	14.8	16.5*	6.4
